About 79,000 compounds went through this panel and 15% of them were active in at least one assay; those are over-represented in the sample as a whole. Calls of active or inactive are those of the source. Cut-off read from the data, not from the text of the source: active = growth inhibition above about 70%; inactive = the rest.

This experiment is described as follows: NCI Yeast Anticancer Drug Screen. Data for the bub3 strain (AID 167). The settings on record: S. cerevisiae bub3 mutant strain, at 50.0 µM (retest, dose inferred, filed as 5.0), stronger effect = higher value. Summed up:
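Whole-cell yeast assay. The mutant strain was incubated with compounds, and growth inhibition was determined by comparison with vehicle-treated cells.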
For `CCCCCCCCCCCCCCOC(=O)C(N)Cc1ccc(O)cc1` (stereo not given), the growth inhibition was 98% (active).
With `CN(C)c1ccc(C(O)(Cc2cccc(C#N)c2)c2ccc(N(C)C)cc2)cc1` the figure was -5% (inactive); with `O=C(NNC(=O)c1cccc(C(=O)NNC(=O)c2ccc(Cl)c(Cl)c2)n1)c1ccc(Cl)c(Cl)c1`, 80% (active); with `C=C1C(=O)O[C@H]2[C@H](OC(C)=O)[C@@H](C)CCC/C(C)=C/CC[C@@]3(C)O[C@@H]3C[C@@H]12`, 98% (active).
Take `O=C(c1ccccc1)C1OC1c1ccccc1Cl` (stereo not given): the growth inhibition was 61% (inactive).
For the compound `[N-]=[N+]=Nc1ccc(SSCCC(=O)ON2C(=O)CCC2=O)cc1`, the growth inhibition was 97% (active).
The value for `Cc1cc(N(CCC#N)CCC#N)ccc1/C(N=Nc1cccc([N+](=O)[O-])c1)=N/NC(=O)c1cc(Cl)ccc1O` was 58% (inactive).
Take `CC(C)/C(Cl)=N\OC(=O)Nc1ccc(S(N)(=O)=O)cc1`: the growth inhibition was 26% (inactive).
For `CCCCCCCCCCCCCC(=O)OCC(O)CO` (stereo not given), the growth inhibition was 22% (inactive).
The value for `O=C1C=CC(=O)N1C1CCCCC1` was 99% (active); that for `CCCCCCCCCCCC(=O)OCC1OC(n2cc(F)c(=O)[nH]c2=O)C(N)C(O)C1O` (stereo not given) was -11% (inactive).
With `CN(C)c1ccc(C2C=C(c3ccccc3)Oc3ccccc32)cc1` (stereo not given) the figure was 97% (active); with `CS(=O)(=O)OCCN(CCOS(C)(=O)=O)c1ccc(C=Nc2cccc(Cl)c2)cc1`, 50% (inactive); with `O=C1C(=O)N(c2cc(Cl)ccc2Cl)C(=O)C(=O)C1c1nc2ccccc2o1`, 2% (inactive).
For the compound `CC1=NC(=Cc2ccc(Cl)cc2)C(=O)N1n1c(-c2ccccc2)nc2ccccc2c1=O`, the growth inhibition is 87% (active).

(Values after PubChem BioAssay (NCI).)
